{"source": "PubChem BioAssay (Tox21)", "note": "Records with an inconclusive call do not appear. Values without a mark were called inactive. Calls follow the shape of the dose curve; as a rule, active = well fitted activation curve with a large enough effect in the signal ratio in the repeat runs (not every such curve was filed as active); inconclusive = weak or mixed curves, or effect the other way; inactive = flat fitted curve, though single readings scatter; the % refers to the signal ratio. % is scaled to controls: 0 for no effect and ±100 for the full control effect."}
{"experiment": "qHTS assay to identify small molecule agonists of the endoplasmic reticulum stress response signaling pathway (AID 1159516)", "conditions": "ESRE-bla HeLa, ER stress beta-lactamase reporter, 5 h; series mostly up to 61 µM; activation: at the top concentration", "description": "National Center for Advancing Translational Sciences [NCATS]\nNIH Chemical Genomics Center [NCGC]\nU.S. Environmental Protection Agency [EPA]\nNational Institutes of Environmental Health Sciences [NIEHS]\nNational Toxicology Program [NTP]\nU.S. Food and Drug Administration [FDA]\nEndoplasmic Reticulum (ER) plays an important role in cellular signaling, protein folding/maturation, stress response, lipid biosynthesis, calcium storage and release etc. Under stress conditions, proteins in ER misfold or unfold, and leading to the expression of ER stress responsive genes. ER stress has been associated with a variety of pathophysiological conditions such as cancer, inflammation, neurodegenerative diseases, diabetes, ischemic heart disease etc. To identify the compounds that induce ER stress response, an ER stress reporter cell line, CellSensor ESRE-bla HeLa (Life Technologies, Carlsbad, CA) containing a beta-lactamase reporter gene under control of the Endoplasmic reticulum Stress Response Element (ESRE) was used to screen Tox21 10K compound library.\nTox21 Assay Protocol Summary:\nESRE-bla HeLa cells were dispensed at 1,500 cells/6 uL of assay medium per well into black wall/clear-bottom 1536-well plates using a Multidrop Combi (ThermoFisher Scientific, Waltham, MA) dispenser. After the assay plates were incubated at 37 C and 5% CO2 for an overnight, 23 nL of compounds dissolved in DMSO, positive controls or DMSO only was transferred to the assay plate by a Pintool station (Kalypsys, San Diego, CA). The assay plates were incubated at 37 C and 5% CO2 for 5 hr. One uL of LiveBLAzer B/G FRET substrate (Life Technologies) was added using a Flying Reagent Dispenser (Aurora Discovery, San Diego, CA) and the plates were incubated at room temperature for 2 hr. Fluorescence intensity (405 nm excitation, 460 nm and 530 nm emissions) was measured using an Envision plate reader (PerkinElmer, Shelton, CT)."}
{"smiles": "NS(=O)(=O)Cc1noc2ccccc12", "activation": "0.0166%"}
{"smiles": "COCCOCC(OC)OC", "activation": "-0.782%"}
{"smiles": "O=CN(CCO)CCO", "activation": "-2.03%"}
{"smiles": "CCCC[N+](C)(CCCC)CCCC", "activation": "2.24%"}
{"smiles": "CC(=O)O[C@@]12CO[C@@H]1C[C@H](O)[C@@]1(C)C(=O)[C@H](O)C3=C(C)[C@@H](OC(=O)[C@H](O)[C@@H](NC(=O)OC(C)(C)C)c4ccccc4)C[C@@](O)([C@@H](OC(=O)c4ccccc4)[C@H]21)C3(C)C", "activation": "-7.63%"}
{"smiles": "NC(=O)N[C@@H](CCC(=O)O)C(=O)O", "activation": "3.08%"}
{"smiles": "O=S(=O)(O)c1cc(O)c(O)c(S(=O)(=O)O)c1", "activation": "-0.595%"}
{"smiles": "CCCO[Si](OCCC)(OCCC)OCCC", "activation": "1.43%"}
{"smiles": "N[C@H](C(=O)O)[C@@H](O)c1ccc(O)c(O)c1", "activation": "-4.26%"}
{"smiles": "CCCOC(=O)CC", "activation": "3.61%"}
{"smiles": "CCC(C(=O)NC(=O)NC(C)=O)c1ccccc1", "note": "(stereo not given)", "activation": "-0.198%"}
{"smiles": "CCOC(=O)C(=O)CCCCCCl", "activation": "2.7%"}
{"smiles": "Nc1ccccn1", "activation": "-1.51%"}
{"smiles": "OCCCCCO", "activation": "2.83% [at 78.8 µM]"}
{"smiles": "CCO[Si](OCC)(OCC)c1ccccc1", "activation": "-1.45%"}
{"smiles": "CCCn1cc[n+](C)c1C", "activation": "-3.06% [at 78.8 µM]"}
{"smiles": "CNCCO", "activation": "-0.717%"}
{"smiles": "COC(=O)Nc1ccc(Cl)c(Cl)c1", "activation": "-6.2%"}
{"smiles": "CCCCCCCCCC[N+](C)(C)[O-]", "activation": "6.79%"}
{"smiles": "O=[N+]([O-])c1cncn1CCN1CCOCC1", "activation": "-2.45%"}
{"smiles": "CC1(C)OC[C@@H](COC(=O)CCc2ccc(OC[C@@H](O)CNCCNC(=O)N3CCOCC3)cc2)O1", "activation": "0.164%"}
{"smiles": "Cc1onc(-c2c(Cl)cccc2Cl)c1C(=O)Cl", "activation": "-0.508%"}
{"smiles": "CCN1CCOCC1", "activation": "-0.0403%"}
{"smiles": "NCCCC[C@H](N[C@@H](CCc1ccccc1)C(=O)O)C(=O)N1CCC[C@H]1C(=O)O", "activation": "-0.948%"}
{"smiles": "Nc1c2c(nc3c1CCC3)CCCC2", "activation": "1.72%"}
{"smiles": "c1ccc(CCc2ccccc2)cc1", "activation": "-2.71%"}
{"smiles": "CC(C)=CCC/C(C)=C/C#N", "activation": "2.29% [at 78.8 µM]"}
{"smiles": "O=[N+]([O-])c1ccc(/C=N\\O)o1", "activation": "4.86%"}
{"smiles": "CC(C)c1ccc2ncccc2c1", "activation": "1.66%"}
{"smiles": "CCCCCCCCCCCCSC", "activation": "-0.909%"}
{"smiles": "C=C(C)C(=O)OCC(O)CO", "note": "(stereo not given)", "activation": "1.87%"}
{"smiles": "C[N+]1(C)[C@@H]2CC(OC(=O)[C@H](CO)c3ccccc3)C[C@H]1[C@@H]1O[C@@H]12", "note": "(stereo not given in full)", "activation": "-5.63%"}
{"smiles": "C[N+]1(C)CCCC(OC(=O)C(O)(c2ccccc2)c2ccccc2)C1", "note": "(stereo not given)", "activation": "0.42%"}
{"smiles": "O=C(O)CNC(=O)c1ccc(CO)o1", "activation": "0.0957%"}
{"smiles": "O=Cc1cccc(Br)c1", "activation": "-2.26% [at 78.8 µM]"}
{"smiles": "C[N+](C)(CCOc1ccccc1)Cc1cccs1", "activation": "-1.1%"}
{"smiles": "CC(COc1ccccc1)NN", "note": "(stereo not given)", "activation": "-2.18%"}
{"smiles": "CCCc1nn(C)c2c(=O)[nH]c(-c3cc(S(=O)(=O)N4CCN(C)CC4)ccc3OCC)nc12", "activation": "2.33%"}
{"smiles": "O=C(O)CCCC[P+](c1ccccc1)(c1ccccc1)c1ccccc1", "activation": "0.437%"}
{"smiles": "O=C(CO)[C@@H](O)[C@H](O)[C@@H](O)CO", "activation": "0.906%"}
